# Pol kappa inh – qHTS for Inhibitors of Polymerase Kappa. 400,000 compounds, 0.53% hits. DNA polymerase kappa (Homo sapiens), Q9UBT6. purified Pol kappa, fluorescent DNA synthesis assay, 10 min. Potency, µM (top dose mostly 107 µM), hits mostly inhibitors
#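 Here, compound and 10 nM enzyme are combined for 15 min at room temperature; adding 50 nM substrate (final) starts DNA synthesis, tracked by fluorescence at 0 and 10 min against buffer-only wells.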
# WRN inhibitor – qHTS for Inhibitors of WRN Helicase. Potency, µM (doses to about 114 µM), most hits filed as inhibitors. WRN helicase unwinding, fluorescent forked duplex, kinetic. 360,000 compounds, 0.46% hits. Bifunctional 3'-5' exonuclease/ATP-dependent helicase WRN (Homo sapiens), Q14191; further: nearly all actives have a fitted effect of over 55% in size
#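 Enzyme (20 nM final) and test compound sit together 15 min at room temperature before substrate addition. Substrate is a single-forked duplex oligonucleotide (100 nM) labelled with fluorophore and quencher, with 2 mM ATP; helicase unwinding raises red fluorescence, read kinetically.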
# Pol eta inh – qHTS for Inhibitors of Polymerase Eta; Potency, µM (doses to about 114 µM), actives largely listed as inhibitors; AID 588591, 2011; DNA polymerase eta (Homo sapiens), Q9Y253; 390,000 compounds, 1.2% hits; recombinant Pol eta, fluorescent DNA replication assay
#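 Fluorescent replication assay: 50 nM final substrate added after a 15 min room-temperature compound preincubation with 10 nM enzyme. Signal taken at 0 min and again at 10 min.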
# POLI inh – qHTS for Inhibitors of Polymerase Iota. AID 588590, 2011. 390,000 compounds, 1% hits. Pol iota fluorescent replication assay, 10 min. Potency, µM (series often up to 115 µM), most hits filed as inhibitors
#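 Pol iota at 10 nM preincubated 15 min with compounds at room temperature; reaction started with fluorescent substrate, 50 nM final. Fluorescence read kinetically at 0 and 10 min; buffer-only wells as negative control.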
# FEN1 inhibitor – qHTS Assay for the Inhibitors of Human Flap endonuclease 1 (FEN1) | P39748 | Recombinant FEN1 flap cleavage, fluorescence, 15 min | Potency, µM (top dose mostly 114 µM), hits mostly inhibitors | 390,000 compounds, 0.35% hits | AID 588795, 2011; further: nearly all actives have a fitted effect of over 65% in size
#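 Quantitative HTS format: each compound was titrated, incubated with 10 nM nuclease for 15 min at room temperature, then challenged with flap substrate at 50 nM final. Signal change over 15 min gave concentration–effect curves.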
# POLB inh – qHTS Assay for Inhibitors of DNA Polymerase Beta; P06746; Pol beta primer extension/strand displacement, fluorescence kinetic; Potency, µM (doses to about 114 µM), actives largely listed as inhibitors; 340,000 compounds, 1.3% hits
#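 Homogeneous kinetic assay of primer extension and strand displacement by 10 nM Pol beta, preincubated 15 min at room temperature with compound before 50 nM substrate (final) was added. Read at 0 and 10 min; four-parameter Hill fit.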
# Numbers stand for hits; i = inactive; ? = inconclusive; nt = no result given; [ ] = dose if it differs, or a comment. A selection: hits, their analogues and other compounds. The true share with any hit is near 2.4%. The call rests on the fitted dose curve; in most records, active means well fitted curve in the direction sought with a large enough effect; inconclusive means small, poorly fitted or top-dose-only effect, or another doubt; inactive means no such curve, though single readings can be large; an effect the other way counts as inactive or inconclusive.
SMILES,Pol kappa inh,WRN inhibitor,Pol eta inh,POLI inh,FEN1 inhibitor,POLB inh
CC(C)Oc1ccc(/C(O)=C2/C(=O)C(=O)N(Cc3cccnc3)C2c2ccco2)cc1 (stereo not given),i,i,i,?,i,32µM
Cc1ccc(-c2nc(SCC(=O)N(C)c3c(N)n(Cc4ccccc4)c(=O)[nH]c3=O)n[nH]2)cc1,i,i,i,i,i,89µM
COc1cccc2c1Oc1ncccc1N(c1ccc(C(=O)NCc3cccc(C)c3)s1)C2,?,nt,i,89.1µM,i,i
COc1ccc(/C=C2/SC(=S)N(NS(=O)(=O)c3ccccc3)C2=O)cc1,i,?,89µM,i,i,i
CC1=NN(c2ccc(C)cc2C)C(=O)C1C(c1ccccc1O)C1C(=O)N(c2ccc(C)cc2C)N=C1C (stereo not given),i,i,i,0.891µM,i,i
C/C(=N\NC(=O)c1cccc(N/N=C(\C)c2ccco2)c1)c1ccco1,89µM,i[11.6 µM],22µM,45µM,i,i
COc1ccc(/C(O)=C2/C(=O)C(=O)N(Cc3cccnc3)C2c2ccccn2)cc1 (stereo not given),i,i,i,i,i,i
COc1cccc(NC(=O)c2ccccc2OCC(=O)Nc2ccc(Br)cc2)c1,i,nt,nt,i,i,nt
Brc1ccc(Nc2c3c(nc4nncn24)CCC3)cc1,i,nt,nt,i,i,i
CCOC(=O)c1c(NC(=O)c2cc(-c3ccc(OC)cc3)on2)sc(C)c1C,i,nt,i,i,i,i
O=C(O)CC(NC(=O)c1ccco1)c1ccco1 (stereo not given),i,i,?,i,i,79.4µM
CCN(CC)c1ccc2cc(-c3nnc(-c4ccncc4)o3)c(=O)oc2c1,i,i,i,i,i,i
COc1cc(C)ccc1OCCSc1nc2ccc(NC(=O)c3ccco3)cc2s1,i,nt,i,i,i,i
CCCCc1c(-c2ccc(OC)cc2)ncn1CCc1ccccc1OC,nt,i,nt,nt,nt,nt
Cc1cc(O)c(C(=O)/C=C/c2cccc([N+](=O)[O-])c2)c(=O)o1,?,i,79µM,40µM,i,?
Cc1sc2ccccc2[n+]1CC(=O)O,i,50µM,i,?,i,i
O=C(O)c1cc(O)c2c(c1)[C@@H]([C@H]1c3cc(C(=O)O)cc(O)c3C(=O)c3c(O[C@@H]4O[C@H](CO)[C@@H](O)[C@H](O)[C@H]4O)cccc31)c1cccc(O[C@@H]3O[C@H](CO)[C@@H](O)[C@H](O)[C@H]3O)c1C2=O,1.26µM,3.16µM,0.794µM,i,3.16µM,nt
CC(NC(=O)Nc1ccc(O)cc1)(C(F)(F)F)C(F)(F)F,i,i,i,11µM,i,i
COc1ccccc1-c1nccc(NCc2cccc(C)c2)n1,i,nt,nt,nt,nt,nt
COC1=C/C(=C/c2c(N)n3nc(-c4ccc(C)cc4)sc3nc2=O)C=CC1=O,i,i[11.6 µM],22µM,14µM,?,56µM
COc1ccc(C=C2NC(=S)NC2=O)cc1,i,i,i,i,i,nt
Cc1ccn2c(=O)nc(SCC(=O)Nc3ccc4c(c3)OCO4)nc2c1,i,i,?,35µM,i,nt
O=C(N/N=C/c1ccc([N+](=O)[O-])o1)c1ccc(NS(=O)(=O)c2cccs2)cc1,i,i[11.6 µM],32µM,50µM,?,?
CN(C)c1ccc(-c2cncnc2NCCc2cnc[nH]2)cc1,i,nt,nt,nt,nt,nt
CCCCNc1ncnc2oc(-c3ccco3)c(-c3ccco3)c12,?,nt,nt,71µM,?,nt
Cn1cccc1C(=O)N1CCC2(CCCN(c3ccccc3)C2)CC1,i,nt,nt,nt,nt,nt
CCN(c1ccc(OC)cc1)S(=O)(=O)c1ccc2[nH]c3c(c2c1)CCCCC3,i,nt,i,79µM,i,i
COC(=O)c1ccc(Cl)cc1NC(=O)N1CC=C(c2c[nH]c3ccccc23)CC1,i,nt,i,i,i,i
FC(F)(F)c1cc(-c2ccco2)nc(NCc2cccs2)n1,i,i,?,i,i,i

# Source: PubChem BioAssay
